{"source": "paper PMC8384837", "about": "“Expanding the binding specificity for RNA recognition by a PUF domain”", "assay_in_all_cases": "yeast three-hybrid, YBZ-1, SC-Leu-His + 0.5 mM 3-AT, 4 days", "conditions_in_all_cases": "tags: N-Gal4 AD-HA kept; label: inside an RPR1-promoter hybrid RNA with tandem MS2 sites; ssRNA", "key": {"PUM1 PUF domain R3-MRS": {"target": "PUM1 PUF domain R3-MRS (Homo sapiens, UniProt Q14671 828-1176, C935M;Q939S)", "method_in_brief": "(§1)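 Repeat regions from input (SC-Leu) and selection (SC-Leu-His + 0.5 mM 3-AT) plates were PCR-amplified and Illumina-sequenced after four days of growth. The cells were strain YBZ-1 with a LexA–MS2 coat fusion and a HIS3 reporter, co-expressing Pumilio-1 PUF domain libraries and matching RNA elements from a centromeric plasmid. The interaction score is the log change in variant frequency from input to selection, taken in log2 with a pseudocount of 1 for absent variants.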"}, "PUM1 PUF domain R1-YWR": {"target": "PUM1 PUF domain R1-YWR (Homo sapiens, UniProt Q14671 828-1176, S863Y;R864W;Q867R)", "method_in_brief": "as §1"}, "PUM1 PUF domain R4-GNR": {"target": "PUM1 PUF domain R4-GNR (Homo sapiens, UniProt Q14671 828-1176, N971G;H972N;Q975R)", "method_in_brief": "as §1"}, "PUM1 PUF domain R5-LWA": {"target": "PUM1 PUF domain R5-LWA (Homo sapiens, UniProt Q14671 828-1176, C1007L;R1008W;Q1011A)", "sequence (Q14671 828-1176 C1007L/R1008W/Q1011A)": "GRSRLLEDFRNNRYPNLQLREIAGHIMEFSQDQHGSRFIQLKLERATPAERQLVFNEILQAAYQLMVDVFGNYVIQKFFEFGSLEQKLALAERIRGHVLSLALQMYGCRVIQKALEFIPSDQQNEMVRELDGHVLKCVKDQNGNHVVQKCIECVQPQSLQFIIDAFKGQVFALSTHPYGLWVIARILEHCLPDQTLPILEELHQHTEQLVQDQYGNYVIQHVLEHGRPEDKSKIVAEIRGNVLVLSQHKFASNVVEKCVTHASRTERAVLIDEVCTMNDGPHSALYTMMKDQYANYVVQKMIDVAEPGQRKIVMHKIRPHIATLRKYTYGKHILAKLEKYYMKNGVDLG", "method_in_brief": "as §1"}, "PUM1 PUF domain R5-RRP": {"target": "PUM1 PUF domain R5-RRP (Homo sapiens, UniProt Q14671 828-1176, C1007R;Q1011P)", "sequence (Q14671 828-1176 C1007R/Q1011P)": "as the sequence (Q14671 828-1176 C1007L/R1008W/Q1011A) above, with L180R, W181R, A184P counted along it", "method_in_brief": "as §1"}, "PUM1 PUF domain R6-VWA": {"target": "T1, PUM1 PUF domain R6-VWA (Homo sapiens, UniProt Q14671 828-1176, N1043V;Y1044W;Q1047A)", "T1 sequence": "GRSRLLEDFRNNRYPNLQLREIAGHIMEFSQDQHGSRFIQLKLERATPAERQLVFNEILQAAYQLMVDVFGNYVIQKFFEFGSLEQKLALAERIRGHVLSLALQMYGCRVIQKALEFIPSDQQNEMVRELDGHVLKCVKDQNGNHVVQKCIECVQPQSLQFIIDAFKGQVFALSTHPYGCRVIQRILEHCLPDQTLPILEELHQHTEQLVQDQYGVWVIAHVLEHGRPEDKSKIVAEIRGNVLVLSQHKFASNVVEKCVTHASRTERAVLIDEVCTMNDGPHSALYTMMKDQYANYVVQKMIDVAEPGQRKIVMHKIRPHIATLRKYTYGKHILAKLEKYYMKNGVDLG", "method_in_brief": "as §1"}, "PUM1 PUF domain R7-RQL": {"target": "PUM1 PUF domain R7-RQL (Homo sapiens, UniProt Q14671 828-1176, S1079R;N1080Q;E1083L)", "method_in_brief": "as §1"}, "PUM1 PUF domain R4-PWN": {"target": "PUM1 PUF domain R4-PWN (Homo sapiens, UniProt Q14671 828-1176, N971P;H972W;Q975N)", "method_in_brief": "as §1"}, "PUM1 PUF domain R4-DFT": {"target": "PUM1 PUF domain R4-DFT (Homo sapiens, UniProt Q14671 828-1176, N971D;H972F;Q975T)", "method_in_brief": "as §1"}, "PUM1 PUF domain R3-RPG": {"target": "PUM1 PUF domain R3-RPG (Homo sapiens, UniProt Q14671 828-1176, C935R;R936P;Q939G)", "method_in_brief": "as §1"}}}
{"sequence": "GGCUAGAACUAGUGGAUCCCCCGGCGCCCGGCGGCUCGAGCCCGGGUAAGUGUAAGUAGUCUGCAUGCCGCCGGGCGCCAUGCCUGCAGGUCGACUCUAGAAAACAUG", "values": [{"measurement": "binding signal", "setting": "PUM1 PUF domain R3-MRS", "value": "4.95 log2 enrichment (interaction score)"}]}
{"sequence": "GGCUAGAACUAGUGGAUCCCCCGGCGCCCGGCGGCUCGAGCCCGGGUAAGUGUAAAUUGUCUGCAUGCCGCCGGGCGCCAUGCCUGCAGGUCGACUCUAGAAAACAUG", "values": [{"measurement": "binding signal", "setting": "PUM1 PUF domain R1-YWR", "value": "4.46 log2 enrichment (interaction score)"}]}
{"sequence": "GGCUAGAACUAGUGGAUCCCCCGGCGCCCGGCGGCUCGAGCCCGGGUAAGUGUAUAUAGUCUGCAUGCCGCCGGGCGCCAUGCCUGCAGGUCGACUCUAGAAAACAUG", "values": [{"measurement": "binding signal", "setting": "PUM1 PUF domain R4-GNR", "value": "3.44 log2 enrichment (interaction score)"}]}
{"sequence": "GGCUAGAACUAGUGGAUCCCCCGGCGCCCGGCGGCUCGAGCCCGGGUAAGUGUUAAUAGUCUGCAUGCCGCCGGGCGCCAUGCCUGCAGGUCGACUCUAGAAAACAUG", "values": [{"measurement": "binding signal", "setting": "PUM1 PUF domain R5-LWA", "value": "3.28 log2 enrichment (interaction score)"}, {"measurement": "binding signal", "setting": "PUM1 PUF domain R5-RRP", "value": "4.7 log2 enrichment (interaction score)"}]}
{"sequence": "GGCUAGAACUAGUGGAUCCCCCGGCGCCCGGCGGCUCGAGCCCGGGUAAGUGAAAAUAGUCUGCAUGCCGCCGGGCGCCAUGCCUGCAGGUCGACUCUAGAAAACAUG", "values": [{"measurement": "binding signal", "setting": "PUM1 PUF domain R6-VWA", "value": "6 log2 enrichment (interaction score)"}]}
{"sequence": "GGCUAGAACUAGUGGAUCCCCCGGCGCCCGGCGGCUCGAGCCCGGGUAAGUUUAAAUAGUCUGCAUGCCGCCGGGCGCCAUGCCUGCAGGUCGACUCUAGAAAACAUG", "values": [{"measurement": "binding signal", "setting": "PUM1 PUF domain R7-RQL", "value": "3.63 log2 enrichment (interaction score)"}]}
{"sequence": "GGCUAGAACUAGUGGAUCCCCCGGCGCCCGGCGGCUCGAGCCCGGGUAAGUGUCAAUAGUCUGCAUGCCGCCGGGCGCCAUGCCUGCAGGUCGACUCUAGAAAACAUG", "values": [{"measurement": "binding signal", "setting": "PUM1 PUF domain R5-RRP", "value": "5.07 log2 enrichment (interaction score)"}]}
{"sequence": "GGCUAGAACUAGUGGAUCCCCCGGCGCCCGGCGGCUCGAGCCCGGGUAAGUGUAAAUCGUCUGCAUGCCGCCGGGCGCCAUGCCUGCAGGUCGACUCUAGAAAACAUG", "values": [{"measurement": "binding signal", "setting": "PUM1 PUF domain R1-YWR", "value": "4.68 log2 enrichment (interaction score)"}]}
{"sequence": "GGCUAGAACUAGUGGAUCCCCCGGCGCCCGGCGGCUCGAGCCCGGGUAAGUGUAAAUAGUCUGCAUGCCGCCGGGCGCCAUGCCUGCAGGUCGACUCUAGAAAACAUG", "values": [{"measurement": "binding signal", "setting": "PUM1 PUF domain R4-PWN", "value": "2.08 log2 enrichment (interaction score)"}, {"measurement": "binding signal", "setting": "PUM1 PUF domain R5-LWA", "value": "1.66 log2 enrichment (interaction score)"}, {"measurement": "binding signal", "setting": "PUM1 PUF domain R4-DFT", "value": "3.18 log2 enrichment (interaction score)"}, {"measurement": "binding signal", "setting": "PUM1 PUF domain R5-RRP", "value": "3.17 log2 enrichment (interaction score)"}, {"measurement": "binding signal", "setting": "PUM1 PUF domain R6-VWA", "value": "4.02 log2 enrichment (interaction score)"}]}
{"sequence": "GGCUAGAACUAGUGGAUCCCCCGGCGCCCGGCGGCUCGAGCCCGGGUAAGUGUACAUAGUCUGCAUGCCGCCGGGCGCCAUGCCUGCAGGUCGACUCUAGAAAACAUG", "values": [{"measurement": "binding signal", "setting": "PUM1 PUF domain R4-GNR", "value": "1.04 log2 enrichment (interaction score)"}]}
{"sequence": "GGCUAGAACUAGUGGAUCCCCCGGCGCCCGGCGGCUCGAGCCCGGGUAAGUGUAAUUAGUCUGCAUGCCGCCGGGCGCCAUGCCUGCAGGUCGACUCUAGAAAACAUG", "values": [{"measurement": "binding signal", "setting": "PUM1 PUF domain R3-MRS", "value": "2.96 log2 enrichment (interaction score)"}, {"measurement": "binding signal", "setting": "PUM1 PUF domain R3-RPG", "value": "4.38 log2 enrichment (interaction score)"}]}
{"sequence": "GGCUAGAACUAGUGGAUCCCCCGGCGCCCGGCGGCUCGAGCCCGGGUAAGUGUGAAUAGUCUGCAUGCCGCCGGGCGCCAUGCCUGCAGGUCGACUCUAGAAAACAUG", "values": [{"measurement": "binding signal", "setting": "PUM1 PUF domain R5-LWA", "value": "1.01 log2 enrichment (interaction score)"}, {"measurement": "binding signal", "setting": "PUM1 PUF domain R5-RRP", "value": "1.27 log2 enrichment (interaction score)"}]}
